{"source": "the supplement of paper PMC10105736", "test_in_all_cases": "MAPPIT interaction score (arbitrary units); higher = stronger binary interaction signal, active = hit call of the paper", "key": {"Tgi": {"target": "Tgi", "conditions": "MAPPIT configuration: N-N; pair source set: Lit-BM-16;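 active = MAPPIT score above the 99th percentile of random reference set scores in the same batch; inactive = at or below it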"}, "yki": {"target": "yki", "conditions": "MAPPIT configuration: N-N; pair source set: Lit-BM-16"}, "Taf12": {"target": "Taf12", "conditions": "MAPPIT configuration: N-N; pair source set: Curagen_low_conf"}, "Tim17b2": {"target": "Tim17b2", "conditions": "MAPPIT configuration: N-C"}, "THG": {"target": "THG", "conditions": "MAPPIT configuration: N-N; pair source set: screen_2"}, "Tom20": {"target": "Tom20", "conditions": "MAPPIT configuration: N-N; pair source set: DPIM"}, "Swt1": {"target": "Swt1", "conditions": "MAPPIT configuration: N-N; pair source set: Finley_Y2H"}, "Sxl": {"target": "Sxl", "conditions": "MAPPIT configuration: N-N; pair source set: Lit-BM-16"}, "TfIIA-L": {"target": "TfIIA-L", "conditions": "MAPPIT configuration: N-N; pair source set: screen_2"}, "Tm1": {"target": "Tm1", "conditions": "MAPPIT configuration: N-N; pair source set: Curagen_high_conf"}, "Su(var)2-10": {"target": "Su(var)2-10", "conditions": "MAPPIT configuration: N-N; pair source set: DPIM"}, "Tcs6": {"target": "Tcs6", "conditions": "MAPPIT configuration: N-N; pair source set: screen_2"}, "Syp": {"target": "Syp", "conditions": "MAPPIT configuration: N-N; pair source set: DPIM"}}, "note": "± gives the standard deviation of the averaged measurements.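 Further: HEK293T cells with Epo stimulation, STAT-responsive firefly luciferase reporter, fold induction versus unstimulated cells divided by the larger fold induction of two negative controls lacking either bait or prey.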"}
{"binder": "sd (protein) MKNITSSSTCSTGLLQLQNNLSCSELEVAEKTEQQAVGPGTIPSPWTPVNAGPPGALGSADTNGSMVDSKNLDVGDMSDDEKDLSSADAEGVWSPDIEQSFQEALSIYPPCGRRKIILSDEGKMYGRNELIARYIKLRTGKTRTRKQVSSHIQVLARRKLREIQAKIKVQFWQPGLQPSTSQDFYDYSIKPFPQPPYPAGKTSTAVSGDETGIPPSQLPWEGRAIATHKFRLLEFTAFMEIQRDEIYHRHLFVQLGGKPSFSDPLLETVDIRQIFDKFPEKSGGLKDLYEKGPQNAFYLVKCWADLNTDLTTGSETGDFYGVTSQYESNENVVLVCSTIVCSFGKQVVEKVESEYSRLENNRYVYRIQRSPMCEYMINFIQKLKNLPERYMMNSVLENFTILQVMRARETQETLLCIAYVFEVAAQNSGTTHHIYRLIKE", "values": [{"measurement": "MAPPIT interaction score", "setting": "Tgi", "value": "0.163 (inactive)"}, {"measurement": "MAPPIT interaction score", "setting": "yki", "value": "0.822 (inactive)"}]}
{"binder": "CtsF (protein) MRLFAAATVALVLLLGQAAGEELAEERAGQAQGDAESTESSETTTDQAVSEPPITLVHVLNPGEREYLSPNLIGVQNIAMTFLPLSMNFVNIIDAFREITAGVRYEILLNALDTKAIQPAEADIVCRLVILEKPWLRTQWGDKHRELVTSNCTDPAVNSVAGDPAEKARLLNEKYVHRSRRSANDILGRHKPYDEEAAKAQLQKSLDKLTAGEGPHYKIVKVYSASRQVDSGILTRIDADLIDGSEEQHRCIVDIWTKVWVRKDEHEITFKCRNQPVVQARHTRSVEWAEKKTHKKHSHRFDKVDHLFYKFQVRFGRRYVSTAERQMRLRIFRQNLKTIEELNANEMGSAKYGITEFADMTSSEYKERTGLWQRDEAKATGGSAAVVPAYHGELPKEFDWRQKDAVTQVKNQGSCGSCWAFSVTGNIEGLYAVKTGELKEFSEQELLDCDTTDSACNGGLMDNAYKAIKDIGGLEYEAEYPYKAKKNQCHFNRTLSHVQVAGFVDLPKGNETAMQEWLLANGPISIGINANAMQFYRGGVSHPWKALCSKKNLDHGVLVVGYGVSDYPNFHKTLPYWIVKNSWGPRWGEQGYYRVYRGDNTCGVSEMATSAVLA", "values": [{"measurement": "MAPPIT interaction score", "setting": "Taf12", "value": "0.31 (inactive)"}]}
{"binder": "meigo (protein) MNLPERSRFVIYAVGIFVCYFLYGIVQEKLTRGRYGEEVQTDGSVGERFTYALALVWVQCLCNYVFAKVLLTIRPQKEDTTNAGSYVACSLTYLLAMVSTNMAMRWVPYPTAVVGKSAKPIPVMILGVLIGRKSYSWTRYACVLTIVLGVILFMYKEGKVSNLPAETTLLGEVLLFLSLSMDGLTGAVQERIRAASAPSGQQMMRAMNFWSTLMLGVAMVFTGEAKEFMYFTIRHPEAWTHLSLIAVCGVLGQFFIFLMVASFGPLACSVVTTTRKFFTVLCSVLLFGNVLIARQWLGAVLVFAALFVDMLYGKKAPLATAKKPPVEGKLSEEKKLNS", "values": [{"measurement": "MAPPIT interaction score", "setting": "Tim17b2; pair source set: screen_4", "value": "-0.125 (inactive)"}]}
{"binder": "snf (protein) MEMLPNQTIYINNLNEKIKKEELKKSLYAIFSQFGQILDIVALKTLKMRGQAFVIFKEIGSASNALRTMQGFPFYDKPMQIAYSKSDSDIVAKIKGTFKERPKKVKPPKPAPGTDEKKDKKKKPSSAENSNPNAQTEQPPNQILFLTNLPEETNEMMLSMLFNQFPGFKEVRLVPNRHDIAFVEFTTELQSNAAKEALQGFKITPTHAMKITFAKK", "values": [{"measurement": "MAPPIT interaction score", "setting": "THG", "value": "0.333 (inactive)"}]}
{"binder": "grk (protein) MMQIPFTRIFKVIFVLSTIVAVTDCCSSRILLLREHTLKIVQHQHSHMHEHAHELQQQIQETAVELLNRLELQRKQLEASAQEEADQLHPDTDPNPDSGGQLPNADDSIAADPEQDGIILGSSTDTWLASESSTPITDSETVTTPETVTHTGEPPPDPSSSSTPDSTTPSPNDKETEIQMLPCSEAYNTSFCLNGGHCFQHPMVNNTVFHSCLCVNDYDGERCAYKSWNGDYIYSPPTAQRKVRMAHIVFSFPVLLMLSSLYVLFAAVFMLRNVPDYRRKQQQLHLHKQRFFVRC", "values": [{"measurement": "MAPPIT interaction score", "setting": "Tom20", "value": "0.109 (inactive)"}]}
{"binder": "Zpr1 (protein) MSTVSDPNSSNPPESAGNIRPEPIFREINAEQTDEIVEVESACMNCFETGVTRLLPTKIPFFREVVLMSFKCDHCGHINNEMQSASEIQKSGIRIELRVQSVADLNRRVVRSDNSSISIPEIELEIPVQSQKGEVTTVEGIIERTIAGLSQDQEKRRIDHPETAASIEKYIERLHRLKEVTTPFQVLLEDISGNSFIENPLAPAADPQLKTSYFTRSQQQNEQLGLYEQNHEEQHLLKPIAEDSWPIENLHGEVLQFPTNCPSCQAPCETNMKLTNIPHFKEVVIMATVCGACGHKTNEVKSGGGVEAQGVRFRVQIASREDLTRDVLKSETCSMSIPELDLEVGPHALCGRFTTVEGLLVAMRDQLDGTLFHDSADDATKQQMQRFLDTFEDVMNLKRVITLVLEDPAGNTYVQSLSDDDSEPDDKLTVERYDRSYEDNEDLGLNDMKTEGYEEKA", "values": [{"measurement": "MAPPIT interaction score", "setting": "Swt1", "value": "-0.39 (inactive)"}]}
{"binder": "CG3792 (protein) MTDLIRQGALFLMSEKCYDNYFLYHNFLDVPCFKALLSKGLGLAIIAGSVLVKVPQVLKILNSKSGEGINIVGVVLDLLAISFHLSYNFMHGYPFSAWGDSTFLAIQTVTIAVLVLFFNGRKAQSGLFLVGYVVLMYVLNSGLTPMSVLFTIQSCNIPILLVGKLSQAYTNYQAGSTGQLSAATVIMMFAGSVARIFTSIQETGDFMIILTFIASTFANSVILGQLIYYWNKPAGVKVKDSKAKKPKTKKDD", "values": [{"measurement": "MAPPIT interaction score", "setting": "Tim17b2; pair source set: screen_3", "value": "-0.183 (inactive)"}]}
{"binder": "Unr (protein) MNTQSKVYRTGEEIYDNLPCDSYFNMNAIRNLGIPTTFPTIGTFTLDSTTLGLQPQGQGPSPQQQQHQQQQQQQQQQHQQNMHHHQHQQQHMQQQQQQQQHQQQHQQQQHQQQQQHQQQQQQQQQHPTIGMFDANEVNDVIQNPPQIGVFQSNSVLTNGAGSGSSIFGSQSSNSSAAAADPSQTTRETGIIEKLLHSYGFIQCCERQARLFFHFSQFSGNIDHLKIGDPVEFEMTYDRRTGKPIASQVSKIAPEVVLSEERVTGTVTTELRTDSANNVLNSSETTGRISYENRGECFFLPYTKDDVEGNVNLRAGDKVSFQIATNQRGNLGACHIRLENPAQPVKYRGVVCSMKESFGFIERADVVKEIFFHFSEAEGNVELRPGDDVEFTIQTRSSASVPPQGREFACNITRLAPGSVIFEDVDSTVYKGQVLKSLDRNNPVRQNNDPLPGRIRYRALDYSEVEVPFGDKDQKGDFTLRHGDWVQFLLATDRRDQLQRATSIALLDETFKVSGEKREQGTIASLKEGFGFLRCVERQARLFFHFTEVLDTSREIDINDEVEFTVIQEPGLAYNNSRLQAIRIKHLPPNSVQFETLVASNIEGCVTREAPKSPIKSQDRVEGGVITYEHADVKKTIMYFLKDCEKPPRIGERVRFDIYMVKRNKECIAVNVQQVSLHQQQQQQQQQLHLNQSNAGANINQNDQLGGLSNGISSSSSNASLQNGYVMHGSPGGSTSSVGSNNPVHLDEFKMENNNHAGSDAGQVYRGFIAVMKENFGFIETLSHDEEVFFHFSNYMGNPNWLELGQEVEYTLARNGNTSVSGNCLPAENVRMLPKNSIPQPAVLETTHNGVVARPLRCINPDQQEYAGLIEILDELRTTVISQHEFGITSLVNKRDLLQKGDLVSFRIDESGRAACVNAVRQKKRATVDSIKGQFGFLNFEVEDGKKLFFHMSEVQGNTVALHPGDTVEFSVVTNQRNGKSSACNVLKINDRPDRLISRLKLNGDDTVPRLILIRAPKGPQGKGFSVLARHPRIPGNLVE", "values": [{"measurement": "MAPPIT interaction score", "setting": "Sxl", "value": "1.51 (inactive)"}]}
{"binder": "TfIIA-S-2 (protein) MNYQHYRATTLGRTLQDTLDEMMERGDITKKIANLVLLRYDKSISTALKDHGTSNMSFTAERLETFRCCDNVWTLILKDAEFREDQHSLKVDVVKIVACLGTDNGNE", "values": [{"measurement": "MAPPIT interaction score", "setting": "TfIIA-L", "value": "3.17 ± 3.8"}]}
{"binder": "RpS19b (protein) MPGVTVKEIDQHVLTKNMAAFLKKSGKIFVPEQAVYMKTGKFKETAPTDDDWFYTRCASIMRHLYLRSPAGVGAFTKVYSGRKRNGVRPSKHCRSSDGCIRKALQALEAANMVERHPDGGRKLTPQGQRNLDRIANKIVAKQRERSAPVSMIITT", "values": [{"measurement": "MAPPIT interaction score", "setting": "Tm1", "value": "0.314 (inactive)"}]}
{"binder": "Calr (protein) MMWCKTVIVLLATVGFISAEVYLKENFDNENWEDTWIYSKHPGKEFGKFVLTPGTFYNDAEADKGIQTSQDARFYAASRKFDGFSNEDKPLVVQFSVKHEQNIDCGGGYVKLFDCSLDQTDMHGESPYEIMFGPDICGPGTKKVHVIFSYKGKNHLISKDIRCKDDVYTHFYTLIVRPDNTYEVLIDNEKVESGNLEDDWDFLAPKKIKDPTATKPEDWDDRATIPDPDDKKPEDWDKPEHIPDPDATKPEDWDDEMDGEWEPPMIDNPEFKGEWQPKQLDNPNYKGAWEHPEIANPEYVPDDKLYLRKEICTLGFDLWQVKSGTIFDNVLITDDVELAAKAAAEVKNTQAGEKKMKEAQDEVQRKKDEEEAKKASDKDDEDEDDDDEEKDDESKQDKDQSEHDEL", "values": [{"measurement": "MAPPIT interaction score", "setting": "Su(var)2-10", "value": "1.1 (inactive)"}]}
{"binder": "Tcs3 (protein) MVCALGIEGSANKIGIGIIRDGKVLANVRRTYITPPGEGFLPKETAKHHREAILGLVESSLKEAQLKSSDLDVICYTKGPGMAPPLLVGAIVARTLSLLWNIPLLGVNHCIGHIEMGRLITGAQNPTVLYVSGGNTQVIAYSNKRYRIFGETIDIAVGNCLDRFARIIKLSNDPSPGYNIEQLAKSSNRYIKLPYVVKGMDVSFSGILSYIEDLAEPGKRQNKRKKPQEEEVNNYSQADLCYSLQETIFAMLVEITERAMAHCGSNEVLIVGGVGCNERLQEMMRIMCEERGGKLFATDERYCIDNGLMIAHAGAEMFRSGTRMPFEESYVTQRFRTDEVLVSWRDD", "values": [{"measurement": "MAPPIT interaction score", "setting": "Tcs6", "value": "1.93 (inactive)"}]}
{"binder": "grass (protein) MMIASSLAVLYGIAIVSSMGVQSARADYADDCTTPDGDQGQCMPFSSCRTIEERLTEAQKAGQKVPADYASYLQKALCGEFNGVRHFCCPSANIQHNSKVMSLFKDENFDCGNFLSQRVSNGYEVKLSSRPWMALLRYQQFGESRFLCGGAMISERYILTAAHCVHGLQNDLYEIRLGEHRISTEEDCRQQGRKKKCAPPVVNVGIEKHLIHEKYDARHIMHDIALLKLNRSVPFQKHIKPICLPITDELKEKAEQISTYFVTGWGTTENGSSSDVLLQANVPLQPRSACSQAYRRAVPLSQLCVGGGDLQDSCKGDSGGPLQAPAQYLGEYAPKMVEFGIVSQGVVTCGQISLPGLYTNVGEYVQWITDTMASNGL", "values": [{"measurement": "MAPPIT interaction score", "setting": "Syp", "value": "-0.0477 (inactive)"}]}
